Assay [1] in a line: Cellular Toxicity (caspase-3) H-4-II-E (AID 663).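 Note: cells exposed to compound for 16 hr before readout.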 The procedure, abridged:
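Luminescence from caspase-cleaved aminoluciferin substrate, read 20 min after reagent addition, reports caspase 3/7 activation in rat H-4-II-E cells after 16 hr compound exposure. Normalized to DMSO (basal) and 100 uM tamoxifen (100%); AC50 from Hill fits.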

Assay [2] in a line: Cellular Toxicity (caspase-3) Hek293 (AID 664).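 Note: cells exposed to compound for 16 h at 37 °C before readout.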 The procedure, abridged:
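Cells plated, 5 hr at 37 °C; compounds added; 16 hr at 37 °C; Caspase-Glo 3/7 reagent, 20 min RT; luminescence read. Activation expressed relative to DMSO and 100 uM tamoxifen, AC50 by Hill model.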

The nature of assay [3]: Cellular Toxicity (caspase-3) N2a (AID 665).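 Note: compound exposure lasted 16 h at 37 °C before readout.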 The procedure, abridged: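 N2a cells, 1500/well, 5 h settle at 37 °C; cpd 16 h, 37 °C; Caspase-Glo 3/7, 1 h RT; luminescence. Norm: DMSO = 0, 10 uM staurosporine = 100%. AC50, Hill fit.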
Assay [4] is described as follows: Cellular Toxicity (caspase-3) NIH 3T3 (AID 666). The procedure, abridged:
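Luminescence from aminoluciferin released by caspase-3/7 cleavage of a peptide substrate served as read-out. Mouse fibroblast NIH 3T3 cells were exposed to compounds over a concentration range for 16 hours, and AC50 values came from standard Hill modelling.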

Assay [5] is described as follows: Cellular Toxicity (caspase-3) Renal Proximal Tubule (AID 667).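 Note: cells exposed to compound for 16 hours at 37 °C before detection.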 The procedure, abridged: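 Primary rat proximal tubule cells, 1000/well, 5 h plating at 37 °C, then compound 16 h at 37 °C. Caspase-Glo 3/7 reagent, 1 h RT, luminescence. Normalized to DMSO (basal) and 10 uM staurosporine (100%); Hill-fit AC50.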
Assay [6] deals with Guanine nucleotide-binding protein G(i) subunit alpha-1 (Homo sapiens) (UniProt P63096). Kind of assay: qHTS Assay for Inhibitors of RGS12 GoLoco Motif Activity (Green Fluorophore) (AID 879).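 Note: negative values mean loss of peptide binding seen as reduced polarization.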 The procedure, abridged: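 Fluorescence polarization assay: 50 nM Gαi1 with 10 nM FITC-labeled RGS12 GoLoco peptide in 10 mM Tris pH 7.5, 150 mM NaCl, 0.1 mM GDP, 0.05% NP40, 10 min at room temperature with compound.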
Guanine nucleotide-binding protein G(i) subunit alpha-1 (Homo sapiens), sequence (P63096 whole entry, looked up): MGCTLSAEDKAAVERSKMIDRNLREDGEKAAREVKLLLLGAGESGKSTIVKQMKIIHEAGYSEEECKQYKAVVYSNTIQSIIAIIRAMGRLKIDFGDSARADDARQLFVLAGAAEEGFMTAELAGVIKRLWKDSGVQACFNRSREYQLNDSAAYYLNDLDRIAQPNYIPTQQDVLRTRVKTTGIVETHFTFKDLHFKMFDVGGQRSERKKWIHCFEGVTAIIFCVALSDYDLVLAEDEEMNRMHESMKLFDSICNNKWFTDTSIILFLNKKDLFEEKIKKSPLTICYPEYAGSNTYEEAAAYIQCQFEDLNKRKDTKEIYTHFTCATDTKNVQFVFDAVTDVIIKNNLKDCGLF
(qHTS replaces the single test concentration by a dilution series.)

Assay [7] deals with Cytochrome P450 2C9 (Homo sapiens) (UniProt P11712). Description: qHTS Assay for Inhibitors and Substrates of Cytochrome P450 2C9 (AID 883). Note: nearly all actives have a fitted effect of over 60% in size. In a few lines:
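A luminogenic readout tracked human CYP2C9 (10nM) converting deoxyluciferin (100uM, at KM) in 25mM KPO4 during 60 min at 37C with regenerated NADPH. Values normalized to 57uM sulphaphenazole as complete inhibition.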

In assay [8] the target is Cytochrome P450 3A4 (Homo sapiens) (UniProt P08684). Description: qHTS Assay for Inhibitors and Substrates of Cytochrome P450 3A4 (AID 884). Note: series mostly up to about 57 µM; nearly all actives have a fitted effect of over 50% in size. The procedure, abridged: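 20 nM human CYP3A4 with 25 uM Luciferin-PPXE (at KM) in 200 mM KPO4, preincubated 10 min with compound; NADPH regeneration started a 60 min RT reaction. Luciferin detected by luminescence, normalized to 57 uM ketoconazole as full inhibition.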
Cytochrome P450 3A4 (Homo sapiens), sequence (P08684 whole entry, looked up): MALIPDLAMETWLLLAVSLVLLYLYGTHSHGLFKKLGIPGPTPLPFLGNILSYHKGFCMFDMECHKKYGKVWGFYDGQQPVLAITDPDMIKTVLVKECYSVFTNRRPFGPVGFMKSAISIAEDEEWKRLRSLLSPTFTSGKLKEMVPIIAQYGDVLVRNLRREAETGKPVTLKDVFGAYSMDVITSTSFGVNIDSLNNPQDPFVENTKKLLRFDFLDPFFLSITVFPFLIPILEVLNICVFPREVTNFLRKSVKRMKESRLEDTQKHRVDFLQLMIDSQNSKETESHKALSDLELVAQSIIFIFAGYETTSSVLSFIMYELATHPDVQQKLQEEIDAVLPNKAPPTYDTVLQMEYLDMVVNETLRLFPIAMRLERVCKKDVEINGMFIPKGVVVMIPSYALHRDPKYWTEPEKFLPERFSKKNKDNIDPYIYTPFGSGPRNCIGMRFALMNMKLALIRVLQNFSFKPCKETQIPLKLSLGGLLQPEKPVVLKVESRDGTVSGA

Assay [9] addresses Cytochrome P450 2D6 (Homo sapiens) (UniProt P10635). Kind of assay: qHTS Assay for Inhibitors and Substrates of Cytochrome P450 2D6 (AID 891). Note: nearly all actives have a fitted effect of over 60% in size. Note: potency is the fitted concentration of half-maximal effect. The procedure, abridged:
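Human CYP2D6 (5 nM) with 30 uM Luciferin-ME EGE (at Km) in 100 mM KPO4, compound preincubated 10 min, then NADPH regeneration system for 60 min at room temperature. Luciferin read by luminescence; normalized to 1.43 uM quinidine.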

Assay [10] concerns the target Cytochrome P450 2C19 (Homo sapiens) (UniProt P33261). Description: qHTS Assay for Inhibitors and Substrates of Cytochrome P450 2C19 (AID 899). Note: nearly all actives have a fitted effect of over 60% in size. Note: potency is the fitted concentration of half-maximal effect. In a few lines:
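NADPH-dependent conversion of Luciferin-H EGE (10uM, at KM) by 5nM enzyme in 50mM KPO4, 60 min at 37C following 10 min compound preincubation. Stopped with luciferin detection buffer; luminescence read after 20 min.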

A short description of assay [11]: Confirmation and Secondary Assay for Modulators of Hemoglobin Beta Chain Splicing at IVS2 654 locus (AID 910).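 Note: per-well total GFP intensity by laser scanning cytometry after 2-day treatment.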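 Note: potency is the fitted concentration of half-maximal effect; potency of activators that raise GFP signal by restoring correct splicing.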 The procedure, abridged: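 HeLa cells stably carrying EGFP interrupted by mutant beta-globin IVS2-654 intron (CMV-driven) were treated with compound for 2 days at 37C; corrected splicing was scored as total peak GFP intensity per well (488 nm excitation, 500-520 nm emission).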

A short description of assay [12]: qHTS Assay for Identification of Small Molecule Agonists for Thrombopoietin (TPO) Signaling Pathway (AID 917). The procedure, abridged: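 Murine Ba/F3 cells stably expressing human TPO receptor and a Glycoprotein IIb promoter–luciferase reporter were IL-3-starved overnight, then treated with compounds plus TPO (26 pM final, its EC50) for 24 hrs at 37 C; luminescence was read.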

The nature of assay [13]: Cell Viability - LYMP2-001 (AID 921). Note: nearly all actives have a fitted effect of over 70% in size. Note: potency is the fitted concentration of half-maximal effect. The procedure, abridged:
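Human lymphoblastoid cells (Coriell), 2500 per well, were preincubated 5 hr at 37 C, then exposed to compounds in complete medium for 24 hr at 37 C. Cellular ATP was read by CellTiter-Glo luminescence; AC50 from Hill fits of concentration-response data.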

Assay [14] in a line: Confirmation and Secondary Assay for Modulators of Hemoglobin Beta Chain Splicing at IVS2 705 locus (AID 930).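 For activation: HeLa cells stably expressing the EGFP-705 splicing reporter; series mostly up to about 46 µM.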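 Note: GFP fluorescence per well restored by corrected splicing of the IVS2-705 intron in EGFP.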 Note: potency is the fitted concentration of half-maximal effect. In a few lines:
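First, HeLa EGFP-705 cells are seeded at 500/well in Optimem with 2% FCS and left overnight. Next, compound or DMSO is added for 2 days. Finally wells are laser-scanned and total peak GFP intensity scored.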

Assay [15] is described as follows: qHTS Assay for Identification of Small Molecule Antagonists for NFkB Signaling Pathway (AID 895; active = well fitted inhibition curve with a large enough effect in the signal ratio, with a control signal flat, not every such curve was filed as active; the % refers to the signal ratio; note: potency is the fitted concentration of half-maximal effect). The procedure, abridged:
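NFkB-bla ME-180 cervical carcinoma cells with beta-lactamase reporter under NFkB response element; compounds added, then TNF alpha at 10 pM final (EC50), 5 h at 37 C. LiveBLAzer substrate 2 h, room temperature; emission 460/530 nm at 405 nm excitation.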

Assay [16] in a line: qHTS Assay for Identification of Small Molecule Agonists for Hypoxia Response Element Signaling Pathway (AID 914; active = well fitted activation curve with a large enough effect in the signal ratio, with a control signal flat, not every such curve was filed as active; the % refers to the signal ratio; note: potency is the fitted concentration of half-maximal effect). The conditions noted are these: ME-180 (cervical carcinoma) HRE-bla reporter, beta-lactamase ratio, CoCl2, 17 h; activation: stronger effect = higher value. In a few lines: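 Positive modulation of EC50 CoCl2-induced hypoxia response element signaling is measured in ME-180 cells with a beta-lactamase reporter. Compounds are titrated, incubation runs 17 hours, and %Activity derives from the blue/green ratio.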

Assay [17] concerns the target Muscarinic acetylcholine receptor M1 (Rattus norvegicus) (UniProt P08482). Description: qHTS Assay for Antagonists of Acetylcholine Muscarinic M1 Receptor: Kinetic Measurement of Intracellular Calcium Response (AID 943). Note: nearly all actives have a fitted effect of over 75% in size. Note: potency is the fitted concentration of half-maximal effect. In a few lines: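 Rat M1-CHO cells, 2000/well, overnight → Fluo-4 no-wash dye with probenecid, 1 h 37C → compound 10 min, room temp → basal read 6 s → carbachol EC80 (100 nM) → 4 min kinetic read; peak/basal.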

Assay [18] shares this target. Kind of assay: qHTS Assay for Antagonists of Acetylcholine Muscarinic M1 Receptor: Measurement of IP-One Response (AID 944). Note: nearly all actives have a fitted effect of over 75% in size. Note: potency is the fitted concentration of half-maximal effect. In a few lines: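 M1-CHO (rat), 2000 cells/well, overnight recovery; cpd 10 min; carbachol EC80 (200 nM), 30 min, HEPES buffer + 50 mM LiCl pH 7.4; IP-One HTRF, Ex 337, Em 620/665 nm.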
For assay [19], the target named is Cytochrome P450 3A4 (Homo sapiens) (UniProt P08684). Kind of assay: qHTS Assay for Activators of Cytochrome P450 3A4 (AID 885). Note: nearly all actives have a fitted effect of over 65% in size. In a few lines: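 Quantitative HTS format: compounds preincubated with 20nM human CYP3A4 and Luciferin-PPXE substrate at KM, reaction started by NADPH regeneration, stopped after 60 min, luciferase luminescence read 20 min later.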

The structures appear in SMILES notation. “And” between values parts separate entries of the source, which are not always exact repeats. Equal entries are not always repeated. Inconclusive results are not listed. A structure can be active in one record and inactive in another. The source made the active and inactive calls. Unless noted, calls come from the whole dose curve; as a rule, active = well fitted curve in the direction sought with a large enough effect; inconclusive = small, poorly fitted or top-dose-only effect, or another doubt; inactive = no such curve, though single readings can be large; an effect the other way counts as inactive or inconclusive.

Cytochrome P450 2D6 (Homo sapiens), sequence (P10635 whole entry, looked up): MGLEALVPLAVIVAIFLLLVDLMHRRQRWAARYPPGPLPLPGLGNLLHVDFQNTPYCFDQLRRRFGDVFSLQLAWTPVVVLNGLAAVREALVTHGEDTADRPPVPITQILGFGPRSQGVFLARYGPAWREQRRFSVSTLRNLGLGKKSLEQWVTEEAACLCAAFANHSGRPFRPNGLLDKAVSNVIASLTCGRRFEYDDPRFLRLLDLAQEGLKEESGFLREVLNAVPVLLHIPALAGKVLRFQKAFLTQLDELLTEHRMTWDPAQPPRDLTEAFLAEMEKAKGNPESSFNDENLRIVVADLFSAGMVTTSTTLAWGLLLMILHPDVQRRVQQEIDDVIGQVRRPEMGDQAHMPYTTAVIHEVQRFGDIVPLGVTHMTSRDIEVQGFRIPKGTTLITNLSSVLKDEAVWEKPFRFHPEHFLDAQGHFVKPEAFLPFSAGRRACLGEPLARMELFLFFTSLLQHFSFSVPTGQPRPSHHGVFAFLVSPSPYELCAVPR
Muscarinic acetylcholine receptor M1 (Rattus norvegicus), sequence (P08482 whole entry, looked up): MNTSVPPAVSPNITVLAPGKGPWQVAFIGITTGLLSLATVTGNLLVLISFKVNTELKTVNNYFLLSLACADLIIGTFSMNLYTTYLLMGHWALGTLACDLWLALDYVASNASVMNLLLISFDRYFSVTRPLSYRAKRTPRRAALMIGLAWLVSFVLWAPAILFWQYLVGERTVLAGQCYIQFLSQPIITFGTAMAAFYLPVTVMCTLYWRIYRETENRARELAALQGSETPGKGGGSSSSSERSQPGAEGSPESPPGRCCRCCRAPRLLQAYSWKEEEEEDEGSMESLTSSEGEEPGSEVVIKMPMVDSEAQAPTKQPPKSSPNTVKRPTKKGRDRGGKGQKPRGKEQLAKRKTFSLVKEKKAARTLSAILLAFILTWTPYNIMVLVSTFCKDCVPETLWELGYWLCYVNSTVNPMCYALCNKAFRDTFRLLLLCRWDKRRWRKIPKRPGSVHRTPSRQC
Cytochrome P450 2C9 (Homo sapiens), sequence (P11712 whole entry, looked up): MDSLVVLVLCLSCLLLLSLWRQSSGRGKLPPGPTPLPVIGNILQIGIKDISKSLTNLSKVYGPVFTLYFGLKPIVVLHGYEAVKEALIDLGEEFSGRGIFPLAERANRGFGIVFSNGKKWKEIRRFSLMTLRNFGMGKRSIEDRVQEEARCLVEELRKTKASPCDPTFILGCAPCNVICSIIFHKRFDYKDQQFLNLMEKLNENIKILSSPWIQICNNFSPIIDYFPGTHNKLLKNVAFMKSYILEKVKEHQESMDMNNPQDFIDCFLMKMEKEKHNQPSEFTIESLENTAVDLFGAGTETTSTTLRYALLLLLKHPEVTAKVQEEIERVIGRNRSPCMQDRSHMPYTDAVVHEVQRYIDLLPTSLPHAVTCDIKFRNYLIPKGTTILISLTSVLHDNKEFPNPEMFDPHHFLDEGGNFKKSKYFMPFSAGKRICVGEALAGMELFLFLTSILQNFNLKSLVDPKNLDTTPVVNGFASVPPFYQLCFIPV
Cytochrome P450 2C19 (Homo sapiens), sequence (P33261 whole entry, looked up): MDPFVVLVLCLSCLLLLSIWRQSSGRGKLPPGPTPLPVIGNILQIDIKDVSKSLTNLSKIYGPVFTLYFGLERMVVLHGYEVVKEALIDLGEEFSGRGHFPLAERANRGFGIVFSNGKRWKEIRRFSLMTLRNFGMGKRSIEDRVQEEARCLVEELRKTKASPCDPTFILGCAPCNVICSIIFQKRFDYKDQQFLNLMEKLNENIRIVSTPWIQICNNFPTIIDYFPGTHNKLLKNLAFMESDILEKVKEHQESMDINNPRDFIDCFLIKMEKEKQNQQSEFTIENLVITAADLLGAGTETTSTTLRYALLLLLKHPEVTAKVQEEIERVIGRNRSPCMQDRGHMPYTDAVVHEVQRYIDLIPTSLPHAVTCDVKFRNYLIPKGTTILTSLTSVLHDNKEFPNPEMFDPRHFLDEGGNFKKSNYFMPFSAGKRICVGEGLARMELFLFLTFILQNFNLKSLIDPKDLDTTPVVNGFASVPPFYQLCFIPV

Consider `NC(=O)c1cnccn1`, for which the compound was called inactive in assay [1], in assay [2], in assay [3], in assay [4], in assay [5] and in assay [6]. In addition, the outcome in [12] was inactive. Moreover, the Potency result in [7], in assay [8], in assay [9], in [10], in assay [11] and in assay [13] was “inactive” throughout. Besides, the Potency result in [14] was “inactive”.
On to `CCOC(=O)N1CCC(=C2c3ccc(Cl)cc3CCc3cccnc32)CC1`, for which the call in [6] was inactive. In addition, the Potency entry in assay [15], in assay [11] and in assay [14] was “inactive” in each case. Besides, in assay [16], the Potency was 15.8 µM (active).
For the compound `OC(CN1CCC(Cc2ccc(F)cc2)CC1)c1ccc(Cl)cc1` (stereo not given), the outcome in [6] was inactive. In addition, in assay [8], the Potency entry is “inactive”. Further, the Potency in assay [17] is 398 nM (active); in [18] it was 7.94 µM (active).
Take `O=C1CCc2cc(OCCCCc3nnnn3C3CCCCC3)ccc2N1`: the call in assay [6] and in assay [19] was inactive. The Potency result in [9], in [10], in assay [11] and in assay [14] was “inactive” each time.
On to `Cn1cnc([N+](=O)[O-])c1Sc1ncnc2nc[nH]c12`, for which the result in assay [1], in assay [2], in assay [3], in [4], in assay [5] and in assay [6] was inactive. For the same compound, the result in assay [12] was inactive. In addition, in assay [15], the Potency entry is “inactive”. Moreover, the Potency in assay [11] was 1.58 µM (active); in assay [13], 39.8 µM (active); in assay [14], “inactive and 2.51 µM (active)”.
As for `NC(N)=NC(=O)c1nc(Cl)c(N)nc1N`, the result in assay [1], in assay [2], in assay [3], in assay [4], in [5] and in [6] was inactive. Also, the call in assay [12] was inactive. Also, the Potency result in [8], in [15], in [11] and in assay [14] was “inactive” throughout.
For the compound `O=c1n(CCCN2CCN(c3cccc(Cl)c3)CC2)nc2ccccn12`, the compound was called inactive in assay [6] and in assay [12]. In addition, the Potency entry in assay [8], in assay [11], in assay [14] and in [18] was “inactive” in each case.
Take `C1COC(NC(C2CC2)C2CC2)=N1`: the compound was called inactive in [6], in [19] and in assay [12]. The Potency result in assay [7], in assay [10], in [17] and in [18] was “inactive” throughout. Moreover, in assay [9], the Potency was 398 nM (active).
With `CC(=O)Oc1ccccc1C(=O)O`, the compound was called inactive in [1], in assay [2], in [3], in assay [4], in assay [5] and in [6]. In [12], the compound was called inactive. The Potency result in assay [7], in assay [8], in [9], in assay [10], in assay [11] and in assay [13] was “inactive” throughout. For the same compound, in assay [14], the Potency entry was “inactive”.
In the case of `CCCC(CCC)C(=O)O`, the compound was classed as inactive in [2], in assay [3], in assay [4], in [5], in assay [6] and in [12]. Further, the Potency entry in assay [8], in assay [11], in assay [13] and in [14] was “inactive” in each case.
On to `NNCCc1ccccc1`, for which the compound was classed as inactive in [6], in assay [19] and in assay [12]. The Potency is 6.31 µM (active) and 2.51 µM (active) in [9]; 794 nM (active) and 316 nM (active) in [10]. Further, the Potency result in assay [11] and in [14] was “inactive” each time.
For the compound `Cc1oncc1C(=O)Nc1ccc(C(F)(F)F)cc1`, the call in [6] and in assay [19] was inactive. The Potency entry in assay [9], in [15], in assay [10], in assay [11] and in assay [14] was “inactive” in each case.
Turning to `O=c1[nH]cnc2[nH]ncc12`, the compound was called inactive in assay [1], in [2], in assay [3], in assay [4], in assay [5] and in [6]. Also, the outcome in assay [12] was inactive. Besides, the Potency result in assay [7], in assay [8], in assay [9], in assay [10], in assay [11] and in assay [13] was “inactive” in each case. Further, the Potency entry in assay [14] was “inactive”.
Consider `Nc1ccc(S(=O)(=O)Nc2ccnn2-c2ccccc2)cc1`, for which the outcome in [6] and in [19] was inactive. In addition, the Potency in assay [15] was 7.08 µM (active). Besides, the Potency result in assay [10], in [11], in assay [14] and in [18] was “inactive” throughout.
For the compound `NC[C@H](O)c1ccc(O)c(O)c1`, the compound was classed as inactive in assay [6].

Source of the values: PubChem BioAssay (NCATS).
